# Results published in PubChem BioAssay AID504332 (National Center for Advancing Translational Sciences (NCATS), 2011).
# Values joined by “and” are separate entries in the source; they are usually repeats but may differ in a detail not shown here. Identical values can stand only once. About 31,000 (8.9%) of roughly 350,000 compounds were called active. Roughly 15% stayed inconclusive and do not appear here. Calls follow the shape of the dose curve; as a rule, active = well fitted inhibition curve with a large enough effect; inconclusive = small, poorly fitted or top-dose-only effect; inactive = no such curve, though single readings can be large or run the other way. Many of the other results were omitted from the sample, so actives are more common in it than they were. Some compounds were tested as several samples or in several runs, with calls that do not always agree.
# Target: Histone-lysine N-methyltransferase EHMT2 (Homo sapiens) (UniProt Q96KQ7)
# Sequence (Q96KQ7 913-1193 limits assumed): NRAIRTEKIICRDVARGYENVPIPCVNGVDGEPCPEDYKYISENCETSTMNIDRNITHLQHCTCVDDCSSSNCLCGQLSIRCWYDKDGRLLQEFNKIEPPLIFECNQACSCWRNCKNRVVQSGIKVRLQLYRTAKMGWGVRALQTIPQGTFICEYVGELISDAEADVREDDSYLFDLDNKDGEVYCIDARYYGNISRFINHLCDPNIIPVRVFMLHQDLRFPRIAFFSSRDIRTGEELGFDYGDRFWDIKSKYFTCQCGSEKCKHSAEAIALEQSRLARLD
# Assay: qHTS Assay for Inhibitors of Histone Lysine Methyltransferase G9a; also: nearly all actives have a fitted effect of over 75% in size
# Settings: G9a H3K9 monomethylation, AlphaScreen, 2 h; series mostly up to 59 µM; activity, negative = inhibition: at the top concentration
# How it was run: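 G9a (20 nM) preincubated 15 min RT with compounds, then 500 nM biotinylated H3K9 peptide and 20 uM SAM added; 2 h RT reaction. Monomethyl-H3K9 product detected by AlphaScreen with anti-H3K9me1 antibody, streptavidin donor and anti-rabbit IgG acceptor beads.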
# % is scaled to controls: 0 for no effect and ±100 for the full control effect; potency is read from the fitted curve at half-maximal effect.
SMILES,"activity, negative = inhibition",Potency
COc1ccccc1C(CNC(=O)c1ccc(C)c(S(=O)(=O)N2CCCCC2)c1)N(C)C (configuration not stated),24.7% [at 12.7 µM] (inactive),
Cc1cccc(C)c1OCCN1CCOCC1,,11.2 µM (active)
COc1cccc(OCC(=O)Nc2ccccc2C(N)=O)c1,6.62% [at 12.7 µM] (inactive),
Cc1ccc(CN2CCCn3nc(C(=O)NCc4ccccc4Cl)cc3C2=O)cc1,-28.4% (inactive),
Cc1ccc(C)n1-c1nnc(N2CCC(C(=O)NCc3ccc(F)cc3)CC2)s1,4.77% (inactive),
O=C(Nc1cccc(O)c1)c1ccc(C(=O)c2ccccc2)o1,2.32% [at 102 µM] (inactive),
O=C(Nc1cc2c3c(c1)C1CCCC1CN3CC1CCCC21)c1ccc([N+](=O)[O-])cc1 (configuration not stated),,10 µM (active)
CCNC(=O)N1c2ccccc2Sc2ccccc21,34.9% [at 102 µM] (inactive),
O=C(NNC(=O)c1ccc(Cl)cc1Cl)c1cccs1,1.93% [at 102 µM] (inactive),
CCc1ccc2ncc3c(-c4ccc(C)cc4)nn(CC(=O)NCc4ccccc4)c3c2c1,-1.45% (inactive),
CCCC1(C(=O)OCC)NC(c2ccc(N(C)C)cc2)C2C(=O)N(c3ccc4c(c3)OCCO4)C(=O)C21 (configuration not stated),,8.91 µM (active)
O=C(OCc1nc2ccccc2[nH]1)C1CCCCC1,33.3% (inactive),
O=C(Nc1cccc(Cl)c1N1CCOCC1)c1ccc2c(c1)OCCO2,-12% [at 102 µM] (inactive),
Cc1ccc(OCC(=O)Nc2ccc(S(=O)(=O)Nc3ccccn3)cc2)cc1,-2.38% [at 102 µM] (inactive),
CCC1S/C(=N/N=C/c2ccco2)NC1=O (configuration not stated),9.88% [at 102 µM] (inactive),
COc1ccc(N/N=C2/CCCCC2=O)cc1,,10 µM (active)
CC(C)(C)OC(=O)Nc1ccc([C@@H](NC(=O)OC(C)(C)C)C(=O)OC(C)(C)C)cc1,9.51% [at 0.501 µM] (inactive),
C=CCNC(=S)N/N=C/c1ccc(OCc2ccccc2)cc1,12.6% [at 102 µM] (inactive),
CCCN(CCC)C(=S)Nc1cc(C(=O)OC)ccc1C(=O)OC,4.81% [at 102 µM] (inactive),
O=C(Cc1ccc(Cl)cc1)NC(=S)Nc1ccccc1O,-13.3% [at 102 µM] (inactive),
C=CCO/N=C/C1=C(O)C(C(=O)OC)C(C)(C)CC1=O (configuration not stated),,15.8 µM (active)
COC(=O)c1cc(NC(=O)CCS(=O)(=O)c2cc(Br)cc3c2N(C(=O)C2CC2)CC3)cc(C(=O)OC)c1,0.579% (inactive),
O=C(NC1CC(=O)N(c2ccccc2)C1)c1ccco1 (configuration not stated),-2.6% (inactive),
COc1ccccc1C(=O)NN1C(=O)C2C3C=CC(O3)C2C1=O (configuration not stated),,35.5 µM (active)

SMILES,"activity, negative = inhibition",Potency
Cc1ccc(OCc2nc3ccccc3n2C)cc1,4.42% [at 0.501 µM] (inactive),
Cc1nc2ccccn2c(=O)c1NC(=O)c1cccs1,2.42% [at 102 µM] (inactive),
CCC(=O)Nc1ccc(-c2ccc(N3CCCCC3)nn2)cc1,8.38% (inactive),
CCOc1ccc2oc(C(=O)N(CC)CC(=O)Nc3ccc(NC(C)=O)cc3)c(C)c2c1,-40.2% [at 12.7 µM] (inactive),
COc1ccc(N2C(=O)C3CCCN3C2c2cccc(OC)c2)cc1 (configuration not stated),-0.251% [at 102 µM] (inactive),
COc1ccc(C(=O)N/N=C2\CCS(=O)(=O)c3ccc(F)cc32)cc1OC,27.4% [at 12.7 µM] (inactive),
CCn1nc(C(=O)Nc2ccc(N3CCOCC3)cc2)c2ccccc2c1=O,17.9% [at 12.7 µM] (inactive),
S=c1[nH]ccn1-c1ccc(Cl)cc1,,3.98 µM (active)
COc1ccccc1OCC(=O)OCc1cc(-c2ccco2)on1,3.66% [at 12.7 µM] (inactive),
CC1CN(CCOc2ccccc2[N+](=O)[O-])CC(C)O1 (configuration not stated),,10 µM (active)
CCOC(=O)C1CCN(S(=O)(=O)c2ccc3c(c2)N(C)C(=O)CC(=O)N3C)CC1,,inactive and 79.4 µM (active)
O=C(OCC(=O)N1CCCC1)c1ccc(Cl)nc1,4.27% (inactive),
CN1CCN(c2ncc3c(n2)CC(c2ccccc2F)CC3=O)CC1 (configuration not stated),,inactive
Cc1cccc(C(=O)OC(C)C(=O)NC2CCCc3ccccc32)c1O (configuration not stated),18.2% [at 12.7 µM] (inactive),
CC(C)Oc1ccc(S(=O)(=O)N2CCOCC2)cc1NC(=O)C1CCCC1,-4.09% (inactive),
Cc1cc(NC(=O)CSc2nc3cc(Cl)ccc3c(=O)n2Cc2ccco2)no1,-23.2% [at 102 µM] (inactive),
Cc1ccc(C(C)(C)C)c(OCCCCN2CCCC2)c1,,8.91 µM (active)
Cc1cc(=O)[nH]c(=S)[nH]1,-41.8% [at 2.33 µM] (inactive),
COc1cc2c(cc1OC)C(C(=O)Nc1cc(C)c(OC)c(C)c1)CC(=O)N2 (configuration not stated),17.9% [at 102 µM] (inactive),
Cc1ccccc1N1C(=O)C2ON(c3ccccc3)C(c3ccncc3)C2C1=O (configuration not stated),,44.7 µM (active)
CC(=O)Nc1ccc(/C=N/NC(=O)c2cccs2)cc1,-2.45% [at 102 µM] (inactive),
O=C(CCn1c(=O)c2ccccc2n(Cc2ccc(Cl)cc2)c1=O)NCc1ccc2c(c1)OCO2,-6.19% (inactive),
COc1ccc(OC)c(-c2csc(-c3c(N)c(C(=O)c4ccccc4)n4ccccc34)n2)c1,6% (inactive),
